The values that follow come from the supplement of paper PMC10849652.

The full data set covers some 8,800 targets. This sample favours those with a hit. About 0.5% of all pairs of compound and target were hits. A number with no mark means an inactive call.

Chain of UniProt O00767 (O00767 whole entry, looked up): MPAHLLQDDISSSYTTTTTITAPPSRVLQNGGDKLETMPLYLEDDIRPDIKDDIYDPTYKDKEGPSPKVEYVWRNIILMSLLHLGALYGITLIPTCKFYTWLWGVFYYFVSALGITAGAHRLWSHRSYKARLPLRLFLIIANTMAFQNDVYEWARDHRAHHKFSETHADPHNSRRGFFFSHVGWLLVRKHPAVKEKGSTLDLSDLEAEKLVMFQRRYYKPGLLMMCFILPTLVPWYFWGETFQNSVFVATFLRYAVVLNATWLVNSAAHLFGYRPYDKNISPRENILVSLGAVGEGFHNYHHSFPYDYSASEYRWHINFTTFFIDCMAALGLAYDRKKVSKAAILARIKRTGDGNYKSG
Chain of UniProt Q9P0P0 (Q9P0P0 whole entry, looked up): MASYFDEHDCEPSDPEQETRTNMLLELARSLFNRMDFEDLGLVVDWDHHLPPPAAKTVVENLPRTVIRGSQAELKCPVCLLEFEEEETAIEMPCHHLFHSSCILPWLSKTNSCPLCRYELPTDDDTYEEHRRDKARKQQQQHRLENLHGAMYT
Chain of UniProt Q7L523 (Q7L523 whole entry, looked up): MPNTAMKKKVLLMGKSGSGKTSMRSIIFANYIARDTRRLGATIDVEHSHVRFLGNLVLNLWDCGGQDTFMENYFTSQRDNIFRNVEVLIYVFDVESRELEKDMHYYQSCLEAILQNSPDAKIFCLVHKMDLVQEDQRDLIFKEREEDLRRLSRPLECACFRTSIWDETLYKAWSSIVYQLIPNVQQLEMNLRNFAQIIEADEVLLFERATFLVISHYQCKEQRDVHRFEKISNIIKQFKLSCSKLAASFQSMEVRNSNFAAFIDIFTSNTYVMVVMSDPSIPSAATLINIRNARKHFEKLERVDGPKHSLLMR
Chain of UniProt Q96EE3 (Q96EE3 whole entry, looked up): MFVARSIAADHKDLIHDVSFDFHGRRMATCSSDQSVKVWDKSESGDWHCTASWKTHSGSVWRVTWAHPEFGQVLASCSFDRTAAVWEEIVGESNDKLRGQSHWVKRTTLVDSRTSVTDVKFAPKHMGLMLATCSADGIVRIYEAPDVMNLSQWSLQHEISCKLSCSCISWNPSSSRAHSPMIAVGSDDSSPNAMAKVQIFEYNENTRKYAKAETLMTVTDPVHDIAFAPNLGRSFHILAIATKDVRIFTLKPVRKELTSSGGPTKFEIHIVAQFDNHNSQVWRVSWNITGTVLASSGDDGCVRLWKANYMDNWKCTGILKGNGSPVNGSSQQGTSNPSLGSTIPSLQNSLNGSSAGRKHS
Chain of UniProt Q05823 (Q05823 whole entry, looked up): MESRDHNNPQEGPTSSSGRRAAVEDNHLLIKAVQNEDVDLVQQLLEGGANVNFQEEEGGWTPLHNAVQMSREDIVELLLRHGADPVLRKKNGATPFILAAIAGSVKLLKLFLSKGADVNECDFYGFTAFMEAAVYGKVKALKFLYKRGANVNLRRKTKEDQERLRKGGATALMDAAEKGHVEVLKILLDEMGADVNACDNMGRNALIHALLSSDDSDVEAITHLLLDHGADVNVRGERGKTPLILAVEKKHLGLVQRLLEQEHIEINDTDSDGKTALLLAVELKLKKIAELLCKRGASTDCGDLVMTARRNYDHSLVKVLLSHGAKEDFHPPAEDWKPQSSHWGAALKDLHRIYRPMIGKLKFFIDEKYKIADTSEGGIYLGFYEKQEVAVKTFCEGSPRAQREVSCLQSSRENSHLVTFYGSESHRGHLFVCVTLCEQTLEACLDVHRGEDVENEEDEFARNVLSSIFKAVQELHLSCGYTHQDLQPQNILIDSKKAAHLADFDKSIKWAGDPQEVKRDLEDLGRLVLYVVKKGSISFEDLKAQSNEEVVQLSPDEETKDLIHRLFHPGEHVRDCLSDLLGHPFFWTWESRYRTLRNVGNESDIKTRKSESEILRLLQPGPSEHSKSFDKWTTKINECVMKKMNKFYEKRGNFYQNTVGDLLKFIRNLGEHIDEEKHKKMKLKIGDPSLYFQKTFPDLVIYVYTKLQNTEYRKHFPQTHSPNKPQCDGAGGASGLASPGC
Chain of UniProt Q9BRS2 (Q9BRS2 whole entry, looked up): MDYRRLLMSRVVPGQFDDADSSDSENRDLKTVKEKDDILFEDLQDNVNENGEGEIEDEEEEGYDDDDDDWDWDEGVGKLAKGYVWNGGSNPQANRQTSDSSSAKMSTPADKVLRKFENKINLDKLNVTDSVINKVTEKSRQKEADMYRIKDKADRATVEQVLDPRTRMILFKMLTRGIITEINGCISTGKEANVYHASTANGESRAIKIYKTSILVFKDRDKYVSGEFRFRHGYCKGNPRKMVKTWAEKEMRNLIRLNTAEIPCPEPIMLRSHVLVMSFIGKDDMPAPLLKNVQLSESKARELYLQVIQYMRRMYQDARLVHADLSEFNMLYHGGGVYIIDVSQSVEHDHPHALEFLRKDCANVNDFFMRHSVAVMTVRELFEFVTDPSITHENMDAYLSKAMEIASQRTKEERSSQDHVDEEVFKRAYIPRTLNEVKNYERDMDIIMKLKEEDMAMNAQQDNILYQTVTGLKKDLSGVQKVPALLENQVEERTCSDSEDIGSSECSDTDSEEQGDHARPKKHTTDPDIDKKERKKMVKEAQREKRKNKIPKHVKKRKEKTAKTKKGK
Chain of UniProt Q13546 (Q13546 whole entry, looked up): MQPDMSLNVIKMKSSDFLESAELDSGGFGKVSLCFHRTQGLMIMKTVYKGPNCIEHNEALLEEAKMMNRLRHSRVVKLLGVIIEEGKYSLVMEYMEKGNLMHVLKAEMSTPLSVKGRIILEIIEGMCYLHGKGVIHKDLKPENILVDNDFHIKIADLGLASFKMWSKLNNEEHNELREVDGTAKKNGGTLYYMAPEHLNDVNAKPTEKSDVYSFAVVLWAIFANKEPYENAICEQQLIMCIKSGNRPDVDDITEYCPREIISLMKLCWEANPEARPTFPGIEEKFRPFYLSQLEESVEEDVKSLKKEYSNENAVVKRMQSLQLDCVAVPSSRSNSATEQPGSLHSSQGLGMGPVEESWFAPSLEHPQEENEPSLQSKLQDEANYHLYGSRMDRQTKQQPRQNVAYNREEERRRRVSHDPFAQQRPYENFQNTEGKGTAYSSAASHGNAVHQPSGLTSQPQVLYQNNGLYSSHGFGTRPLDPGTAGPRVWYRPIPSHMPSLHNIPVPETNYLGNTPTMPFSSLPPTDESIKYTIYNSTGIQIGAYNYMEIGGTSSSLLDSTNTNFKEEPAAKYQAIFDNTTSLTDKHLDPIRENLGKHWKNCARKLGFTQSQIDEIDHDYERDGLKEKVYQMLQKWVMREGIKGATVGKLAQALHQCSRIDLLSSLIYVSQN
Chain of UniProt Q8WWV3 (Q8WWV3 whole entry, looked up): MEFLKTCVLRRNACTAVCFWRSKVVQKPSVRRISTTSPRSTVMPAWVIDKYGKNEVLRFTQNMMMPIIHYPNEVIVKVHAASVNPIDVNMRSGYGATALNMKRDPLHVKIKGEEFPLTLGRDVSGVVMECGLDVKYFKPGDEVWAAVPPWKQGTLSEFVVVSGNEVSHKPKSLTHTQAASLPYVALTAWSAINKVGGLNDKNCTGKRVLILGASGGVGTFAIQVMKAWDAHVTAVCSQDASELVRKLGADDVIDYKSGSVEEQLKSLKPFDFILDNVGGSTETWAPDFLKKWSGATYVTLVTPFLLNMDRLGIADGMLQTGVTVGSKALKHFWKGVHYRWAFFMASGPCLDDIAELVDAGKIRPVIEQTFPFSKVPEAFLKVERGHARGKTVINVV
Chain of UniProt Q8NBX0 (Q8NBX0 whole entry, looked up): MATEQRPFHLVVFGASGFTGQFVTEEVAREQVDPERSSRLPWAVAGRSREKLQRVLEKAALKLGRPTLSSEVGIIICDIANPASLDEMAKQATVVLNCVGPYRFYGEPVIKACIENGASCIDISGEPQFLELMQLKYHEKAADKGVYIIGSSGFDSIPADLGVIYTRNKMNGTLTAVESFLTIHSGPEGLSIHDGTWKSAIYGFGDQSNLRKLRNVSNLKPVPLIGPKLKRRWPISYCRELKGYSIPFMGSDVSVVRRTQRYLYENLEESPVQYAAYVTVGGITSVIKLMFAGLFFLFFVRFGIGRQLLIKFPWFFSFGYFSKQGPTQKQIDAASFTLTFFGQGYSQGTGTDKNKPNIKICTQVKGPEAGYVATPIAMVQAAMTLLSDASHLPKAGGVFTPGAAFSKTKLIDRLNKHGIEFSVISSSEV
Chain of UniProt Q9UL25 (Q9UL25 whole entry, looked up): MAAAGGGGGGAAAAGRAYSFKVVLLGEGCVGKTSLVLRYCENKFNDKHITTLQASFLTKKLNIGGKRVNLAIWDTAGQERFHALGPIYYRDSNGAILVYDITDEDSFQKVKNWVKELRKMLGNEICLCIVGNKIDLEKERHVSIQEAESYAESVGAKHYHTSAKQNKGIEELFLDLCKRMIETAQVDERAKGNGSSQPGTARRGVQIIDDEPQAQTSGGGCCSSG
Chain of UniProt P35241 (P35241 whole entry, looked up): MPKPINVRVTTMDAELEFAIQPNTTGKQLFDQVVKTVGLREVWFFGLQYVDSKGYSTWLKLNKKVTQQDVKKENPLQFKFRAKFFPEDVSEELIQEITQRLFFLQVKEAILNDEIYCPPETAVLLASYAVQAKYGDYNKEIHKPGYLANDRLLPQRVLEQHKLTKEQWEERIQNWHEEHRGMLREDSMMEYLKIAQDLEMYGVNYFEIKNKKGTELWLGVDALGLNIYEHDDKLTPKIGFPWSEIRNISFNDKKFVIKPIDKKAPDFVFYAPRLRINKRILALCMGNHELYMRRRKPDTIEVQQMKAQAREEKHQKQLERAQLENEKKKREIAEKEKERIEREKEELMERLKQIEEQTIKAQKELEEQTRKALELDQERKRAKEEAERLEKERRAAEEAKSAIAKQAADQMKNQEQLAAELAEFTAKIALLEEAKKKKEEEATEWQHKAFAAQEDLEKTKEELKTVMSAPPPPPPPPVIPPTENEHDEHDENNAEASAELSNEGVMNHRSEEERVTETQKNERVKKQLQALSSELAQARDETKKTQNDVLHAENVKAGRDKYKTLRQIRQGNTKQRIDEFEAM

Compound in one assay: C#Cc1cccc(Nc2ncnc3cc(OCCOC)c(OCCOC)cc23)c1 [erlotinib]
Description: log2 fold change, soluble protein after heating vs DMSO (PISA); higher = thermal stabilisation; K562 lysate, 10 uM; active = over 0.2 and 3.5 SD of the protein, either way, in both replicates (recomputed). Summed up: (§1)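 Log-two fold change in thermal stability relative to solvent controls is reported from duplicates. For each sample, crude K562 extract from dounce-homogenised pellets in PBS pH 7.4 with 1 mM MgCl2, at 1 mg/mL protein, was treated with 10 μM compound for 30 min. Aliquots heated for 3 min across 48°C-58°C were pooled, brought to 0.5% NP-40 at 4°C and cleared at 21,000xg for 90 min. The supernatant was quantified by TMTpro 16plex LC-MS/MS with channel sums equalised.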
As for SCML2 (UniProt Q9UQR0), the log2 fold change was 0.021.

With SESN2 (UniProt P58004), the log2 fold change was 0.043.

As to RAF1 isoform 2 (UniProt P04049), the log2 fold change is -0.011.

With RFC3 (UniProt P40938), the log2 fold change is 0.05.

RPS4X (UniProt P62701): the log2 fold change is -0.016.

For the target SEC24D isoform 2 (UniProt O94855), the log2 fold change is 0.016.

Turning to SCCPDH (UniProt Q8NBX0), the log2 fold change was -0.213.

In the case of SEH1L isoform 1 (UniProt Q96EE3), the log2 fold change is -0.008.

For RTN4IP1 (UniProt Q8WWV3), the log2 fold change was -0.028.

As to RPAP1 (UniProt Q9BWH6), the log2 fold change was 0.05.

For the target RIOK1 (UniProt Q9BRS2), the log2 fold change was -0.033.

Regarding REXO4 (UniProt Q9GZR2), the log2 fold change was -0.041.

RNF181 (UniProt Q9P0P0): the log2 fold change is 0.031.

As to RBMX (UniProt P38159), the log2 fold change is 0.

On to RIOK3 (UniProt O14730), for which the log2 fold change is 0.043.

For RNASEH2B (UniProt Q5TBB1), the log2 fold change was -0.01.

SCD (UniProt O00767): the log2 fold change is 0.075.

As for RBM42 (UniProt Q9BTD8), the log2 fold change is -0.034.

As to RPL37A (UniProt P61513), the log2 fold change is -0.012.

In the case of RPN2 (UniProt P04844), the log2 fold change is 0.

RRAGA (UniProt Q7L523): the log2 fold change is -0.022.

For the target RIC1 (UniProt Q4ADV7), the log2 fold change is 0.

In the case of RNASEL (UniProt Q05823), the log2 fold change is 0.103.

As for RECQL5 (UniProt O94762), the log2 fold change was 0.046.

Turning to QRSL1 (UniProt Q9H0R6), the log2 fold change was -0.01.

Take SBF1 isoform 4 (UniProt O95248): the log2 fold change was 0.033.

With RAP1B (UniProt P61224), the log2 fold change was -0.017.

With RPS26P11 (UniProt Q5JNZ5), the log2 fold change is -0.028.

For RPL8 (UniProt P62917), the log2 fold change was 0.001.

As to RIPK1 (UniProt Q13546), the log2 fold change was -0.026.

For RDX (UniProt P35241), the log2 fold change was -0.013.

With RAB21 (UniProt Q9UL25), the log2 fold change was 0.

In the case of RBBP7 isoform 2 (UniProt Q16576), the log2 fold change was -0.036.

Compound in the next assay: C/C(=N\NC(=O)C1=CC(=CC=C1)S(=O)(=O)N2CCOCC2)/C3=C(C=CC(=C3)Cl)O
The description is as above. Summed up: as §1
As to SCML2 (UniProt Q9UQR0), the log2 fold change was 0.038.

As for SESN2 (UniProt P58004), the log2 fold change is 0.102.

As for RAF1 isoform 2 (UniProt P04049), the log2 fold change was -0.033.

Consider RFC3 (UniProt P40938), for which the log2 fold change is 0.01.

For RPS4X (UniProt P62701), the log2 fold change is 0.014.

Regarding SEC24D isoform 2 (UniProt O94855), the log2 fold change is 0.04.

Turning to SCCPDH (UniProt Q8NBX0), the log2 fold change was -0.055.

On to SEH1L isoform 1 (UniProt Q96EE3), for which the log2 fold change was 0.082.

Take RTN4IP1 (UniProt Q8WWV3): the log2 fold change is 0.031.

For RPAP1 (UniProt Q9BWH6), the log2 fold change is -0.078.

In the case of RIOK1 (UniProt Q9BRS2), the log2 fold change is -0.029.

For REXO4 (UniProt Q9GZR2), the log2 fold change is -0.195.

Consider RNF181 (UniProt Q9P0P0), for which the log2 fold change is 0.037.

In the case of RBMX (UniProt P38159), the log2 fold change was 0.019.

For the target RIOK3 (UniProt O14730), the log2 fold change is -0.114.

With RNASEH2B (UniProt Q5TBB1), the log2 fold change was 0.006.

As for SCD (UniProt O00767), the log2 fold change is -0.093.

As to RBM42 (UniProt Q9BTD8), the log2 fold change is -0.161.

On to RPL37A (UniProt P61513), for which the log2 fold change was -0.067.

Take RPN2 (UniProt P04844): the log2 fold change was 0.014.

Turning to RRAGA (UniProt Q7L523), the log2 fold change is -0.019.

With RIC1 (UniProt Q4ADV7), the log2 fold change was -0.239.

For the target RNASEL (UniProt Q05823), the log2 fold change was -0.025.

Turning to RECQL5 (UniProt O94762), the log2 fold change was -0.093.

For QRSL1 (UniProt Q9H0R6), the log2 fold change is -0.003.

On to SBF1 isoform 4 (UniProt O95248), for which the log2 fold change was -0.059.

Consider RAP1B (UniProt P61224), for which the log2 fold change was -0.085.

Regarding RPS26P11 (UniProt Q5JNZ5), the log2 fold change is -0.021.

As for RPL8 (UniProt P62917), the log2 fold change was -0.307.

With RIPK1 (UniProt Q13546), the log2 fold change was -0.01.

With RDX (UniProt P35241), the log2 fold change is 0.017.

For the target RAB21 (UniProt Q9UL25), the log2 fold change is -0.008.

Take RBBP7 isoform 2 (UniProt Q16576): the log2 fold change is 0.046.

Compound in another assay: C1=CC(=CC=C1C2=NC3=C(N2)C=C(C=C3)C(=O)N)OC4=CC=C(C=C4)Cl
Described as above. Summed up: as §1
With SCML2 (UniProt Q9UQR0), the log2 fold change is 0.019.

Consider SESN2 (UniProt P58004), for which the log2 fold change is -0.007.

In the case of RAF1 isoform 2 (UniProt P04049), the log2 fold change is -0.016.

RFC3 (UniProt P40938): the log2 fold change is -0.034.

As to RPS4X (UniProt P62701), the log2 fold change was -0.012.

As to SEC24D isoform 2 (UniProt O94855), the log2 fold change is 0.012.

For the target SCCPDH (UniProt Q8NBX0), the log2 fold change is -0.027.

Take SEH1L isoform 1 (UniProt Q96EE3): the log2 fold change is -0.001.

With RTN4IP1 (UniProt Q8WWV3), the log2 fold change was -0.028.

Consider RPAP1 (UniProt Q9BWH6), for which the log2 fold change is 0.019.

With RIOK1 (UniProt Q9BRS2), the log2 fold change is 0.034.

Consider REXO4 (UniProt Q9GZR2), for which the log2 fold change is -0.041.

On to RNF181 (UniProt Q9P0P0), for which the log2 fold change was 0.016.

On to RBMX (UniProt P38159), for which the log2 fold change is -0.056.

RIOK3 (UniProt O14730): the log2 fold change is -0.057.

Take RNASEH2B (UniProt Q5TBB1): the log2 fold change was -0.024.

Take SCD (UniProt O00767): the log2 fold change is 0.027.

Regarding RBM42 (UniProt Q9BTD8), the log2 fold change was 0.073.

Take RPL37A (UniProt P61513): the log2 fold change is -0.006.

Regarding RPN2 (UniProt P04844), the log2 fold change was -0.055.

With RRAGA (UniProt Q7L523), the log2 fold change is 0.001.

For the target RIC1 (UniProt Q4ADV7), the log2 fold change was -0.074.

For the target RNASEL (UniProt Q05823), the log2 fold change is -0.019.

Turning to RECQL5 (UniProt O94762), the log2 fold change was 0.282.

As to QRSL1 (UniProt Q9H0R6), the log2 fold change is 0.004.

Consider SBF1 isoform 4 (UniProt O95248), for which the log2 fold change is 0.042.

On to RAP1B (UniProt P61224), for which the log2 fold change is 0.024.

Turning to RPS26P11 (UniProt Q5JNZ5), the log2 fold change is -0.015.

With RPL8 (UniProt P62917), the log2 fold change was -0.024.

Turning to RIPK1 (UniProt Q13546), the log2 fold change is -0.017.

Consider RDX (UniProt P35241), for which the log2 fold change was 0.014.

For the target RAB21 (UniProt Q9UL25), the log2 fold change was 0.015.

RBBP7 isoform 2 (UniProt Q16576): the log2 fold change is -0.036.
